# Records with an inconclusive call do not appear. Calls of active or inactive are those of the source. Rule for the calls: active = hit-call score of the fitted dose curve at least 0.9, where 1 is the maximum; inconclusive = response in the unintended direction; inactive = score below 0.9.
# Experiments:
# [1] = target: AR (gene 367) (UniProt P10275); experiment: ACEA_AR_antagonist_80hr: ACEA Biosciences xCELLigence Real-Time Cell Analysis on Androgen Receptor Antagonism for Proliferation (AID 2283787);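 note: 22Rv1 human prostate cancer cells with growth followed by electrical impedance; hits lower the impedance growth signal relative to DMSO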
# Chain of AR (gene 367) (P10275 whole entry, looked up): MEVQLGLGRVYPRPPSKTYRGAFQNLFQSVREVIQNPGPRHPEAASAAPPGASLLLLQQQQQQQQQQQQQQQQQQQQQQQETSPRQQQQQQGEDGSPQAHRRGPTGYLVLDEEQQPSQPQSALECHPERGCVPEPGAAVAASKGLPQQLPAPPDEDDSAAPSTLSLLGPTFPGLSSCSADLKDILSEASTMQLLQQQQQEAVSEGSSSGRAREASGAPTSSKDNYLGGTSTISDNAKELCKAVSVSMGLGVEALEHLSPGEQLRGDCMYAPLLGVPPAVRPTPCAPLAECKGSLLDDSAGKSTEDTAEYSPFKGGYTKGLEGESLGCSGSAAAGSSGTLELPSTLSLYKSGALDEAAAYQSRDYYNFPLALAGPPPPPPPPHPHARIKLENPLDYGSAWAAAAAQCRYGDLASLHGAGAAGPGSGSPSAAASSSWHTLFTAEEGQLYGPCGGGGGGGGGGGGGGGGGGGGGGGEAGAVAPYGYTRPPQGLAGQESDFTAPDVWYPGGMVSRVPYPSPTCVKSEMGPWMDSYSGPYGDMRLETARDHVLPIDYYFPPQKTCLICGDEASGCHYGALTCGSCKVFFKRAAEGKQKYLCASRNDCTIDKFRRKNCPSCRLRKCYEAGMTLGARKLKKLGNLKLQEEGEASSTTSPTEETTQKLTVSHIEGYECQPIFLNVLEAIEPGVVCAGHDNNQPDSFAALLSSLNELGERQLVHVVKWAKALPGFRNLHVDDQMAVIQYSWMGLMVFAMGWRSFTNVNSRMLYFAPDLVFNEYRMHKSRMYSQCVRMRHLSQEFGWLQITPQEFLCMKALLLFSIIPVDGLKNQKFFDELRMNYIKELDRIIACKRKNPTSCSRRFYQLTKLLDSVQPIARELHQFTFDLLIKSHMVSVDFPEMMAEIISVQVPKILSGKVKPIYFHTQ
# Method in brief: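 Impedance readout (RT-CES), 80 h post-dose; loss-of-signal vs DMSO baseline. 22Rv1 cells in assay medium. Compounds: 8-pt 1:4 series, max 100 uM final, up to 0.5% DMSO; n = 2.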
# [2] = target: Estrogen receptor beta (Homo sapiens) (UniProt Q92731); experiment: ATG_hERb_XSP1: Attagene TRANS-FACTORIAL Multi-Species (XSP1) HepG2 Assay for human Estrogen Receptor (ESR2) (AID 2283788)
# Chain of Estrogen receptor beta (Homo sapiens) (Q92731 whole entry, looked up, the tested form may be a part): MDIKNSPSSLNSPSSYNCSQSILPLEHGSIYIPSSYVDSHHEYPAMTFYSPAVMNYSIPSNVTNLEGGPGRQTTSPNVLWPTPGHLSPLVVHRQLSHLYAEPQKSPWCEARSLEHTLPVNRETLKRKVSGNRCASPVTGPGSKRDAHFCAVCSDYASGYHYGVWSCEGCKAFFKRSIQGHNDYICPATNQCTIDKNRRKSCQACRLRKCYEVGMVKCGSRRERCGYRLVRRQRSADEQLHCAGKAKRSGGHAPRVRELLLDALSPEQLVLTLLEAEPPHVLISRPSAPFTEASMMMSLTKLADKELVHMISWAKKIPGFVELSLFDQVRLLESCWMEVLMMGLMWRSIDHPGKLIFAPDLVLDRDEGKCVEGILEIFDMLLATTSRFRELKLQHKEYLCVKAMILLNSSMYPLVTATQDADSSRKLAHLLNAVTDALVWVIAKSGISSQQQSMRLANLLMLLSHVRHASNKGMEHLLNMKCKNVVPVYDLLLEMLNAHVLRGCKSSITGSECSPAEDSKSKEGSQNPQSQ
# Method in brief: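 Read-out: reporter mRNA induction by RT-PCR, HpaI digestion and capillary electrophoresis fluorescence, fitted in positive direction relative to DMSO baseline. Human liver HepG2 cells expressing ERβ-Gal4 fusion, dosed 24 h, medium containing 3 nM 6-alpha-fluorotestosterone.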
# [3] = ATG_M_06_XSP1: Attagene TRANS-FACTORIAL Multi-Species (XSP1) HepG2 Assay for M06 Transcription Factor (Internal Marker) (AID 2283790)
# Method in brief: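 Transfected HepG2 multi-reporter system treated 24 h in the presence of 3 nM 6-alpha-fluorotestosterone. The M06 internal marker transcript was quantified by RT-PCR with capillary electrophoresis as a background control, and gain of signal was scored versus DMSO.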
# [4] = ATG_M_61_XSP1: Attagene TRANS-FACTORIAL Multi-Species (XSP1) HepG2 Assay for M61 Transcription Factor (Internal Marker) (AID 2283797)
# Method in brief: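 HepG2 cells transiently transfected with multiplexed GAL4-driven reporter units, dosed 24 h with 3 nM 6-alpha-fluorotestosterone present. Reporter mRNA quantified by RT-PCR, 6-FAM labelling, HpaI digestion and capillary electrophoresis; internal-marker background control, gain of signal versus DMSO.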
# [5] = ATG_M_32_XSP1: Attagene TRANS-FACTORIAL Multi-Species (XSP1) HepG2 Assay for M32 Transcription Factor (Internal Marker) (AID 2283799)
# Method in brief: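 HepG2 cells transiently transfected with multi-species TRANS reporter units, dosed 24 h with 3 nM 6-alpha-fluorotestosterone present. Internal-marker reporter mRNA quantified by RT-PCR and capillary electrophoresis; positive-direction fit versus DMSO.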
# [6] = target: Peroxisome proliferator-activated receptor gamma (Homo sapiens) (UniProt P37231); experiment: ATG_hPPARg_XSP1: Attagene TRANS-FACTORIAL Multi-Species (XSP1) HepG2 Assay for human Peroxisome Proliferator-activated Receptor gamma (PPARg) (AID 2283800)
# Chain of Peroxisome proliferator-activated receptor gamma (Homo sapiens) (P37231 whole entry, looked up, the tested form may be a part): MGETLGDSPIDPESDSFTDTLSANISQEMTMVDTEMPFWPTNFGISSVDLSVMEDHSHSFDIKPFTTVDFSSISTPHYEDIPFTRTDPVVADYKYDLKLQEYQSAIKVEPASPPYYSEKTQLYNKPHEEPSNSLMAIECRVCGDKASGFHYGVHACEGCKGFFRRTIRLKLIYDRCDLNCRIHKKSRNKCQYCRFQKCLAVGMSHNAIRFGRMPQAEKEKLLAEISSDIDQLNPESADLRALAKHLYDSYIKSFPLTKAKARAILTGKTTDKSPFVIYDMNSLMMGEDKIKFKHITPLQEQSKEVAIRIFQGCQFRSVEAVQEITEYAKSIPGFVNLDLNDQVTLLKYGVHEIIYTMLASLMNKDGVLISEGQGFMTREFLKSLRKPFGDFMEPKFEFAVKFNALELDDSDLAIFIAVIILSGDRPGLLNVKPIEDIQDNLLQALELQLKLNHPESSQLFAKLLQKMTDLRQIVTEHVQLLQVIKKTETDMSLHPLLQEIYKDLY
# Method in brief: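 HepG2 cells transiently transfected with GAL4-UAS reporter units carrying chimeric NR-Gal4 proteins; 3 nM 6-alpha-fluorotestosterone present. After 24 h dosing, reporter mRNA quantified by RT-PCR and capillary electrophoresis; gain of signal relative to DMSO.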
# [7] = test system: zebrafish Peroxisome Proliferator-activated Receptor gamma (PPARg), gene 557037; experiment: ATG_zfPPARg_XSP1: Attagene TRANS-FACTORIAL Multi-Species (XSP1) HepG2 Assay for zebrafish Peroxisome Proliferator-activated Receptor gamma (PPARg) (AID 2283801)
# Method in brief: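 HepG2 cells transiently transfected with GAL4-UAS reporter units including a zebrafish PPARg–GAL4 chimera, dosed 24 h with 3 nM 6-alpha-fluorotestosterone present. Reporter mRNA quantified by RT-PCR, FAM labelling, HpaI digestion and capillary electrophoresis; induction versus DMSO.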
# [8] = target: mouse Peroxisome Proliferator-activated Receptor gamma (PPARg), Pparg (gene 19016) (UniProt P37238); experiment: ATG_mPPARg_XSP1: Attagene TRANS-FACTORIAL Multi-Species (XSP1) HepG2 Assay for mouse Peroxisome Proliferator-activated Receptor gamma (PPARg) (AID 2283802)
# Chain of mouse Peroxisome Proliferator-activated Receptor gamma (PPARg), Pparg (gene 19016) (P37238 whole entry, looked up, the tested form may be a part): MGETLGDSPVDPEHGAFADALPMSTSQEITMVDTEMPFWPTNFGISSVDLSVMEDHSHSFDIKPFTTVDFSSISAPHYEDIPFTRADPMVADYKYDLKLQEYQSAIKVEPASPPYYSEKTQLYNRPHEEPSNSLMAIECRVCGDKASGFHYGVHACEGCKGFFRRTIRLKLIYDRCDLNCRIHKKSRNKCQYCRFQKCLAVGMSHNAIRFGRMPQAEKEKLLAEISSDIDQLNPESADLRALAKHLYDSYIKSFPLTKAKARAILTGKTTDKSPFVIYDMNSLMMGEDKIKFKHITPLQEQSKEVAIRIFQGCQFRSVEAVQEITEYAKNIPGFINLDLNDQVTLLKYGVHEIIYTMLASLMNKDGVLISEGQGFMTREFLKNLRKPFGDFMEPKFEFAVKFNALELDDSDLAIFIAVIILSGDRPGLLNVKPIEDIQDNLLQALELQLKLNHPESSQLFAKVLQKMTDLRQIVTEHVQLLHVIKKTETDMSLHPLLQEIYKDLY
# Method in brief: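 HepG2 cells transiently transfected with GAL4-UAS reporter units driven by mouse PPARg–GAL4 chimera; 3 nM 6-alpha-fluorotestosterone present. After 24 h dosing, reporter mRNA quantified by RT-PCR, fluorescent labelling and capillary electrophoresis; gain of signal versus DMSO.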
smiles,measurement,setting,value
CCCSP(=O)(OCC)SCCC,AC50,[1],34 µM (active)
CCc1cccc(C)c1N(C(=O)CCl)C(C)COC (stereo not given),AC50,[2],4.14 µM (active)
same,outcome,[3],inactive
same,outcome,[4],inactive
same,outcome,[5],inactive
same,AC50,[6],5.37 µM (active)
same,outcome,[7],inactive
same,AC50,[8],25.5 µM (active)
C#CCC1=C(C)C(OC(=O)C2C(C=C(C)C)C2(C)C)CC1=O (stereo not given),outcome,[2],inactive
same,outcome,[3],inactive
same,outcome,[4],inactive
same,outcome,[5],inactive
same,AC50,[6],27.2 µM (active)
same,AC50,[8],26.7 µM (active)
CCCOc1nn(C(=O)NS(=O)(=O)c2ccccc2C(=O)OC)c(=O)n1C,outcome,[1],inactive

# Source: PubChem BioAssay (EPA / NIEHS)
